Measured values taken from PubChem BioAssay (NCI).
This is part of a sample that, as a whole, favours compounds with a hit. Of some 79,000 tested, about 15% had one in any assay. A number with no mark means an inactive call. Calls of active or inactive are those of the source. No stated cut-off is given here; in the data, active means growth inhibition above about 70%; inactive means the rest.

Columns and labels:
[1] = NCI Yeast Anticancer Drug Screen. Data for the rad52 strain (AID 147);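 further: 0% = growth of vehicle-treated control cultures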; conditions: S. cerevisiae rad52 mutant growth inhibition, active compounds read high
Procedure, shortened: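 Compounds are applied to a genetically defined yeast strain lacking normal DNA damage repair, and inhibition of growth is expressed relative to cultures given vehicle only.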

[2] = NCI Yeast Anticancer Drug Screen. Data for the wt1 strain (AID 149);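 further: 0% = growth of vehicle-treated wt1 cultures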; conditions: S. cerevisiae wt1 strain (SPY 50644) growth inhibition, active compounds read high
Procedure, shortened: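 Compounds are added to wt1 yeast cultures. Growth is then measured. Inhibition is expressed relative to vehicle-treated controls.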

[3] = NCI Yeast Anticancer Drug Screen. Data for the rad50EPP+ strain (AID 151);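 further: 0% = growth of vehicle-treated control cultures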; conditions: S. cerevisiae rad50 mutant strain, active compounds read high
Procedure, shortened: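 Compounds were applied to the rad50EPP+ yeast strain, which bears a defined DNA repair alteration, and growth inhibition was determined relative to vehicle-treated cultures.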

[4] = NCI Yeast Anticancer Drug Screen. Data for the mgt1 strain (AID 153); conditions: S. cerevisiae mgt1 mutant growth inhibition, active compounds read high
Procedure, shortened: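 Strain: mgt1 yeast, one of a set carrying defined DNA damage repair or cell cycle control alterations. Compound-treated growth compared with vehicle.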

[5] = NCI Yeast Anticancer Drug Screen. Data for the rad50 strain (AID 155);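 further: 0% = growth of vehicle-only cultures of the same strain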; conditions: S. cerevisiae rad50 strain growth inhibition, active compounds read high
Procedure, shortened: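 Inhibition values express reduced yeast growth in compound-treated cultures relative to vehicle-treated controls.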

[6] = NCI Yeast Anticancer Drug Screen. Data for the mec2-1 strain (AID 157); conditions: S. cerevisiae mec2-1 strain, active compounds read high
Procedure, shortened: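 Strain: mec2-1 (DNA repair/cell cycle alteration). Compound exposure, then growth measured; inhibition expressed relative to vehicle.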

[7] = NCI Yeast Anticancer Drug Screen. Data for the rad14 strain (AID 159);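 further: 0% = growth of vehicle-treated control cultures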; conditions: S. cerevisiae rad14 strain growth inhibition, active compounds read high
Procedure, shortened: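 A mutant yeast strain defective in DNA damage repair is treated with compound; inhibition of its growth is scored against untreated, vehicle-exposed cultures.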

[8] = NCI Yeast Anticancer Drug Screen. Data for the sgs1 mgt1 strain (AID 161);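 further: 0% = growth of cultures given vehicle only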; conditions: S. cerevisiae sgs1 mgt1 strain, active compounds read high
Procedure, shortened: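 Test agents were incubated with a DNA-repair-mutant yeast strain. Growth was then read and compared against vehicle-treated controls.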

[9] = NCI Yeast Anticancer Drug Screen. Data for the CLN2oe strain (AID 163);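 further: 0% = growth of vehicle-only control cultures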; conditions: S. cerevisiae CLN2oe strain, active compounds read high
Procedure, shortened: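 Growth of a genetically modified yeast strain is measured after compound exposure and compared with cultures given vehicle alone.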

[10] = NCI Yeast Anticancer Drug Screen. Data for the cln2 rad14 strain (AID 165);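 further: 0% = growth equal to vehicle treated cultures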; conditions: S. cerevisiae cln2 rad14 strain, active compounds read high
Procedure, shortened: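 Compounds are applied to the cln2 rad14 yeast strain, and growth is then compared with that of vehicle-treated cultures to give inhibition.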

[11] = NCI Yeast Anticancer Drug Screen. Data for the bub3 strain (AID 167); conditions: S. cerevisiae bub3 mutant strain, active compounds read high
Procedure, shortened: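 Steps: expose the mutant yeast strain to compound; grow alongside vehicle-treated cultures; measure growth; express inhibition against the vehicle cultures.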

[12] = NCI Yeast Anticancer Drug Screen. Data for the wt2 strain (AID 169);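 further: 0% = growth of vehicle-treated yeast cultures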; conditions: S. cerevisiae wt2 strain growth inhibition, active compounds read high
Procedure, shortened: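 This strain belongs to a panel of yeast strains with defined genetic alterations in DNA damage repair or cell cycle control. Compounds are applied, and growth inhibition is measured against vehicle-treated cultures.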

[13] = NCI Yeast Anticancer Drug Screen. Data for the mlh1 strain (AID 171);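 further: 0% = growth of vehicle-treated control cultures of the same strain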; conditions: S. cerevisiae mlh1 strain growth inhibition, active compounds read high
Procedure, shortened: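 Growth of the mutant yeast strain after compound exposure, expressed as inhibition relative to vehicle-only controls.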

[14] = NCI Yeast Anticancer Drug Screen. Data for the sgs1 strain (AID 173);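 further: 0% = growth of vehicle-only control cultures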; conditions: S. cerevisiae sgs1 mutant, active compounds read high
Procedure, shortened: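 Growth of a yeast strain bearing a defined genetic alteration is measured after compound treatment. Inhibition is expressed relative to vehicle-only controls.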

[15] = NCI Yeast Anticancer Drug Screen. Data for the mlh1 rad18 strain (AID 175); conditions: S. cerevisiae mlh1 rad18 strain growth inhibition, active compounds read high
Procedure, shortened: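 Read-out is yeast growth inhibition, calculated against vehicle-only controls. The compound was applied to a strain engineered with DNA damage repair alterations.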

[16] = NCI Yeast Anticancer Drug Screen. Data for the rad18 strain (AID 177); conditions: S. cerevisiae rad18 mutant growth inhibition, active compounds read high
Procedure, shortened: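 Growth of the mutant yeast strain after compound exposure, normalised to vehicle-only cultures.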

[17] = at 5.0 µM (retest, dose inferred, filed as 0.5)
[18] = at 50.0 µM (retest, dose inferred, filed as 5.0)

SMILES: O=C1CCC(Cc2ccccc2)CN1 (stereo unspecified)
- growth inhibition ([1]; at 1.2 µM): -1%
- growth inhibition ([1]; at 3.7 µM): -1%
- growth inhibition ([1]; at 11.0 µM): -2%
- growth inhibition ([1]; at 33.0 µM): -3%
- growth inhibition ([1]; at 100.0 µM): 0%
- growth inhibition ([2]; at 1.2 µM): -3%
- growth inhibition ([2]; at 3.7 µM): -2%
- growth inhibition ([2]; at 11.0 µM): 1%
- growth inhibition ([2]; at 33.0 µM): -2%
- growth inhibition ([2]; at 100.0 µM): -1%
- growth inhibition ([3]; at 1.2 µM): -1%
- growth inhibition ([3]; at 3.7 µM): 0%
- growth inhibition ([3]; at 11.0 µM): 12%
- growth inhibition ([3]; at 33.0 µM): 25%
- growth inhibition ([3]; at 100.0 µM): 42%
- growth inhibition ([4]; at 1.2 µM): -1%
- growth inhibition ([4]; at 3.7 µM): -5%
- growth inhibition ([4]; at 11.0 µM): -1%
- growth inhibition ([4]; at 33.0 µM): 68%
- growth inhibition ([4]; at 100.0 µM): 93% (active)
- growth inhibition ([5]; at 1.2 µM): -1%
- growth inhibition ([5]; at 3.7 µM): -2%
- growth inhibition [5, 17]: 10%
- growth inhibition ([5]; at 11.0 µM): -2%
- growth inhibition ([5]; at 33.0 µM): -3%
- growth inhibition [5, 18]: 7%
- growth inhibition ([5]; at 50.0 µM): 7.1%
- growth inhibition ([5]; at 100.0 µM): -1%
- growth inhibition ([6]; at 1.2 µM): -1%
- growth inhibition ([6]; at 3.7 µM): -1%
- growth inhibition [6, 17]: -11%
- growth inhibition ([6]; at 11.0 µM): 0%
- growth inhibition ([6]; at 33.0 µM): -1%
- growth inhibition [6, 18]: -3%
- growth inhibition ([6]; at 50.0 µM): 19.7%
- growth inhibition ([6]; at 100.0 µM): 3%
- growth inhibition ([7]; at 1.2 µM): -2%
- growth inhibition ([7]; at 3.7 µM): -1%
- growth inhibition ([7]; at 11.0 µM): -2%
- growth inhibition ([7]; at 33.0 µM): -1%
- growth inhibition ([7]; at 100.0 µM): 1%
- growth inhibition [8, 17]: 3%
- growth inhibition [8, 18]: 80% (active)
- growth inhibition ([8]; at 50.0 µM): 81.5% (active)
- growth inhibition ([9]; at 1.2 µM): -8%
- growth inhibition ([9]; at 3.7 µM): -5%
- growth inhibition ([9]; at 11.0 µM): 3%
- growth inhibition ([9]; at 33.0 µM): -4%
- growth inhibition ([9]; at 100.0 µM): -6%
- growth inhibition [10, 17]: -2%
- growth inhibition [10, 18]: 4%
- growth inhibition ([10]; at 50.0 µM): 0.15%
- growth inhibition ([11]; at 1.2 µM): -4%
- growth inhibition ([11]; at 3.7 µM): -5%
- growth inhibition [11, 17]: -11%
- growth inhibition ([11]; at 11.0 µM): -5%
- growth inhibition ([11]; at 33.0 µM): -7%
- growth inhibition [11, 18]: -8%
- growth inhibition ([11]; at 50.0 µM): 10.9%
- growth inhibition ([11]; at 100.0 µM): -8%
- growth inhibition ([12]; at 1.2 µM): -3%
- growth inhibition ([12]; at 3.7 µM): 0%
- growth inhibition ([12]; at 11.0 µM): 3%
- growth inhibition ([12]; at 33.0 µM): 50%
- growth inhibition ([12]; at 100.0 µM): 92% (active)
- growth inhibition ([13]; at 1.2 µM): -3%
- growth inhibition ([13]; at 3.7 µM): -2%
- growth inhibition ([13]; at 11.0 µM): 0%
- growth inhibition ([13]; at 33.0 µM): 37%
- growth inhibition ([13]; at 100.0 µM): 90% (active)
- growth inhibition ([14]; at 1.2 µM): 0%
- growth inhibition ([14]; at 3.7 µM): 1%
- growth inhibition ([14]; at 11.0 µM): 11%
- growth inhibition ([14]; at 33.0 µM): 62%
- growth inhibition ([14]; at 100.0 µM): 93% (active)
- growth inhibition [15, 17]: -9%
- growth inhibition [15, 18]: 1%
- growth inhibition ([15]; at 50.0 µM): 3.7%
- growth inhibition ([16]; at 1.2 µM): 1%
- growth inhibition ([16]; at 3.7 µM): -2%
- growth inhibition ([16]; at 11.0 µM): 4%
- growth inhibition ([16]; at 33.0 µM): 0%
- growth inhibition ([16]; at 100.0 µM): 1%

SMILES: COc1ccc2cc(C(C)C(=O)N3CCOC3=O)ccc2c1 (stereo unspecified)
- growth inhibition ([1]; at 1.2 µM): -9%
- growth inhibition ([1]; at 3.7 µM): -16%
- growth inhibition ([1]; at 11.0 µM): -7%
- growth inhibition ([1]; at 33.0 µM): -8%
- growth inhibition ([1]; at 100.0 µM): 12%
- growth inhibition ([2]; at 1.2 µM): -34%
- growth inhibition ([2]; at 3.7 µM): -34%
- growth inhibition ([2]; at 11.0 µM): -29%
- growth inhibition ([2]; at 33.0 µM): -31%
- growth inhibition ([2]; at 100.0 µM): -22%
- growth inhibition ([3]; at 1.2 µM): 5%
- growth inhibition ([3]; at 3.7 µM): 5%
- growth inhibition ([3]; at 11.0 µM): 7%
- growth inhibition ([3]; at 33.0 µM): 9%
- growth inhibition ([3]; at 100.0 µM): 22%
- growth inhibition ([4]; at 1.2 µM): 5%
- growth inhibition ([4]; at 3.7 µM): 6%
- growth inhibition ([4]; at 11.0 µM): 7%
- growth inhibition ([4]; at 33.0 µM): 21%
- growth inhibition ([4]; at 100.0 µM): 45%
- growth inhibition ([5]; at 1.2 µM): 21%
- growth inhibition ([5]; at 3.7 µM): 24%
- growth inhibition [5, 17]: -14%
- growth inhibition ([5]; at 11.0 µM): 15%
- growth inhibition ([5]; at 33.0 µM): 23%
- growth inhibition [5, 18]: 27%
- growth inhibition ([5]; at 50.0 µM): 60.6%
- growth inhibition ([5]; at 100.0 µM): 50%
- growth inhibition ([6]; at 1.2 µM): -21%
- growth inhibition ([6]; at 3.7 µM): -28%
- growth inhibition [6, 17]: -11%
- growth inhibition ([6]; at 11.0 µM): -27%
- growth inhibition ([6]; at 33.0 µM): -19%
- growth inhibition [6, 18]: 9%
- growth inhibition ([6]; at 50.0 µM): 23.9%
- growth inhibition ([6]; at 100.0 µM): 11%
- growth inhibition ([7]; at 1.2 µM): -18%
- growth inhibition ([7]; at 3.7 µM): -20%
- growth inhibition ([7]; at 11.0 µM): -22%
- growth inhibition ([7]; at 33.0 µM): -17%
- growth inhibition ([7]; at 100.0 µM): 50%
- growth inhibition [8, 17]: 7%
- growth inhibition [8, 18]: 37%
- growth inhibition ([8]; at 50.0 µM): 57.1%
- growth inhibition ([9]; at 1.2 µM): 11%
- growth inhibition ([9]; at 3.7 µM): 5%
- growth inhibition ([9]; at 11.0 µM): -3%
- growth inhibition ([9]; at 33.0 µM): -6%
- growth inhibition ([9]; at 100.0 µM): 11%
- growth inhibition [10, 17]: 16%
- growth inhibition [10, 18]: 17%
- growth inhibition ([10]; at 50.0 µM): 24.7%
- growth inhibition ([11]; at 1.2 µM): 29%
- growth inhibition ([11]; at 3.7 µM): 25%
- growth inhibition [11, 17]: -15%
- growth inhibition ([11]; at 11.0 µM): 24%
- growth inhibition ([11]; at 33.0 µM): 21%
- growth inhibition [11, 18]: 75% (active)
- growth inhibition ([11]; at 50.0 µM): 29.2%
- growth inhibition ([11]; at 100.0 µM): 40%
- growth inhibition ([12]; at 1.2 µM): -41%
- growth inhibition ([12]; at 3.7 µM): -41%
- growth inhibition ([12]; at 11.0 µM): -34%
- growth inhibition ([12]; at 33.0 µM): -28%
- growth inhibition ([12]; at 100.0 µM): -7%
- growth inhibition ([13]; at 1.2 µM): 21%
- growth inhibition ([13]; at 3.7 µM): 10%
- growth inhibition ([13]; at 11.0 µM): 11%
- growth inhibition ([13]; at 33.0 µM): 21%
- growth inhibition ([13]; at 100.0 µM): 64%
- growth inhibition ([14]; at 1.2 µM): -2%
- growth inhibition ([14]; at 3.7 µM): -12%
- growth inhibition ([14]; at 11.0 µM): -2%
- growth inhibition ([14]; at 33.0 µM): 3%
- growth inhibition ([14]; at 100.0 µM): 27%
- growth inhibition [15, 17]: -28%
- growth inhibition [15, 18]: 78% (active)
- growth inhibition ([15]; at 50.0 µM): 44.1%
- growth inhibition ([16]; at 1.2 µM): 13%
- growth inhibition ([16]; at 3.7 µM): 10%
- growth inhibition ([16]; at 11.0 µM): 9%
- growth inhibition ([16]; at 33.0 µM): 4%
- growth inhibition ([16]; at 100.0 µM): 21%
